Experimental data as given in PubChem BioAssay (EPA / NIEHS).
Records with an inconclusive call do not appear. Calls of active or inactive are those of the source. Rule for the calls, unless noted: active = hit-call score of the fitted dose curve at least 0.9, where 1 is the maximum; inactive = score below 0.9.

Experiments:
[1] = molecular target: Retinoic acid receptor RXR-alpha (Homo sapiens) (UniProt P19793); assay: ATG_RXRa_TRANS: Attagene TRANS-FACTORIAL HepG2 Assay for human Retinoid X Receptor alpha (RXRa) (AID 2283012; active = hit-call score of the fitted dose curve at least 0.9, where 1 is the maximum)
Chain of Retinoic acid receptor RXR-alpha (Homo sapiens) (P19793 whole entry, looked up, the tested form may be a part): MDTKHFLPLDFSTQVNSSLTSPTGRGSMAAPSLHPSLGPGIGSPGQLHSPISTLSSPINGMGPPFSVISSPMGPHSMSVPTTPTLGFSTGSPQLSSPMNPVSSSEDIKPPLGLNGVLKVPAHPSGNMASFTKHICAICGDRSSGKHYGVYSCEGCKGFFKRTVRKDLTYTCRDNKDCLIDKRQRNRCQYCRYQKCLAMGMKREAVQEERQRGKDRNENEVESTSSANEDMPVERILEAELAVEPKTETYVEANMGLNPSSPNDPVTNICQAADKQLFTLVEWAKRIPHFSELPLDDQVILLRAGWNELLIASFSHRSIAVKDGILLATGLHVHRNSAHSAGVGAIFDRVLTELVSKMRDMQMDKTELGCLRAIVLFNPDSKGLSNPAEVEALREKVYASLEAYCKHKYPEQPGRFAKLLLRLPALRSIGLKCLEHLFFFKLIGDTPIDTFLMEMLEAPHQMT
Summary of the method: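 Measures exogenous chimeric NR-GAL4 activity in transfected HepG2 liver cells after 24 h of dosing. Induced reporter mRNA was detected by RT-PCR with capillary electrophoresis, and gain of signal was analysed against DMSO.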

[2] = molecular target: human Retinoid X Receptor beta (RXRb), RXRB (gene 6257) (UniProt P28702); assay: ATG_RXRb_TRANS: Attagene TRANS-FACTORIAL HepG2 Assay for human Retinoid X Receptor beta (RXRb) (AID 2283013; active = hit-call score of the fitted dose curve at least 0.9, where 1 is the maximum)
Chain of human Retinoid X Receptor beta (RXRb), RXRB (gene 6257) (P28702 whole entry, looked up, the tested form may be a part): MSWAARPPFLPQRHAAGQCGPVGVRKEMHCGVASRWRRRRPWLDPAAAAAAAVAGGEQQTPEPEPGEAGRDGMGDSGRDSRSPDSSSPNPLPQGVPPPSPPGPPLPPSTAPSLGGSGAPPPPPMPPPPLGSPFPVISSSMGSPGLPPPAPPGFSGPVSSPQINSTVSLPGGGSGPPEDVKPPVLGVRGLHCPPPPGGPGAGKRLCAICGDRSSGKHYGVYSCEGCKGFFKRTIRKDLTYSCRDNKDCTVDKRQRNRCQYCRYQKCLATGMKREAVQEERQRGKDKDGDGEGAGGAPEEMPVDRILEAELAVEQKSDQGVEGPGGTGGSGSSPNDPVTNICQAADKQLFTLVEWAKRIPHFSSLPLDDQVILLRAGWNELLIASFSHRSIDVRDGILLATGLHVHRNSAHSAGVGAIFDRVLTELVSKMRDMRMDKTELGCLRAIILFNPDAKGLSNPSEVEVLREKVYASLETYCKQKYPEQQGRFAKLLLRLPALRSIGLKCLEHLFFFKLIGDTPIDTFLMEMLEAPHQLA
Summary of the method: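 Chimeric receptor-Gal4 activity was assessed in transiently transfected human HepG2 cells after 24 h exposure. Transcripts from GAL4-UAS reporters were quantified by fluorescent RT-PCR and capillary electrophoresis, with DMSO as negative control and baseline.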

[3] = read-out: E-selectin (Homo sapiens) (UniProt P16581); assay: BSK_3C_Eselectin: BioMAP Diversity Plus: 3C Assay for Eselectin Biomarker Activity (AID 2283015); details: primary human endothelial cells (HUVEC); actives raise or lower the signal
Summary of the method: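 Endpoint derived by bidirectional fitting against DMSO vehicle; signal is ELISA-detected E-selectin from primary HUVEC at 24 h post-dosing, with parallel SRB staining (0.1% SRB, 560 nm) flagging cytotoxicity.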

[4] = read-out: Interleukin-1 alpha (IL1a), IL1A (gene 3552); assay: BSK_BE3C_IL1a: BioMAP Diversity Plus: BE3C Assay for Interleukin-1 alpha (IL1a) Biomarker Activity (AID 2283016); details: primary human bronchial epithelial cells; actives raise or lower the signal
Summary of the method: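 Signal from IL-1a ELISA, taken 24 h after chemical dosing of human bronchial epithelial cells, is compared with DMSO as baseline using bidirectional curve fitting.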

[5] = read-out: Monocyte Chemoattractant Protein-1 (MCP1), CCL2 (gene 6347); assay: BSK_3C_MCP1: BioMAP Diversity Plus: 3C Assay for Monocyte Chemoattractant Protein-1 (MCP1) Biomarker Activity (AID 2283017); details: primary human endothelial cells (HUVEC); actives raise or lower the signal
Summary of the method: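 Using human vascular primary endothelium, researchers measured MCP-1 by ELISA 24 h after treatment, with DMSO serving as negative control for bidirectional fitting.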

[6] = read-out: Monocyte Chemoattractant Protein-1 (MCP1), CCL2 (gene 6347); assay: BSK_4H_MCP1: BioMAP Diversity Plus: 4H Assay for Monocyte Chemoattractant Protein-1 (MCP1) Biomarker Activity (AID 2283018); details: primary human endothelial cells (HUVEC); actives raise or lower the signal
Summary of the method: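 Endothelial cells from umbilical vein were treated with test chemical, then after 24 h MCP-1 levels were quantified by ELISA; endpoint values came from bidirectional fitting with DMSO as baseline of activity.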

[7] = read-out: Human Leukocyte Antigen - DR isotype (HLADR), HLA-DRA (gene 3122); assay: BSK_3C_HLADR: BioMAP Diversity Plus: 3C Assay for Human Leukocyte Antigen - DR isotype (HLADR) Biomarker Activity (AID 2283019); details: primary human endothelial cells (HUVEC); actives raise or lower the signal
Summary of the method: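 Compound added to primary HUVEC cultures, 24 h incubation, then HLA-DR determined by ELISA; endpoint derived by bidirectional fitting relative to DMSO negative control.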

[8] = read-out: Interleukin-8 (IL8), CXCL8 (gene 3576); assay: BSK_3C_IL8: BioMAP Diversity Plus: 3C Assay for Interleukin-8 (IL8) Biomarker Activity (AID 2283020); details: primary human endothelial cells (HUVEC); actives raise or lower the signal
Summary of the method: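 Endothelial primary cells of human umbilical vein origin are dosed with chemical; after 24 h the IL-8 biomarker is measured by ELISA, and concentration–response is fitted in both directions versus DMSO.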

[9] = read-out: Monokine induced gamma interferon (MIG), CXCL9 (gene 4283); assay: BSK_3C_MIG: BioMAP Diversity Plus: 3C Assay for Monokine induced gamma interferon (MIG) Biomarker Activity (AID 2283021); details: primary human endothelial cells (HUVEC); actives raise or lower the signal;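 for AC50: MIG protein level measured by immunoassay in the treated endothelial cultures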
Summary of the method: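 Endothelial primary cells (human umbilical vein) are dosed with test chemical in the 3C system. MIG levels are measured by ELISA at 24 h and fitted in both directions relative to DMSO.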

[10] = molecular target: human Vitamin D Receptor (VDR), VDR (gene 7421) (UniProt P11473); assay: ATG_VDR_TRANS: Attagene TRANS-FACTORIAL HepG2 Assay for human Vitamin D Receptor (VDR) (AID 2283022; active = hit-call score of the fitted dose curve at least 0.9, where 1 is the maximum)
Chain of human Vitamin D Receptor (VDR), VDR (gene 7421) (P11473 whole entry, looked up): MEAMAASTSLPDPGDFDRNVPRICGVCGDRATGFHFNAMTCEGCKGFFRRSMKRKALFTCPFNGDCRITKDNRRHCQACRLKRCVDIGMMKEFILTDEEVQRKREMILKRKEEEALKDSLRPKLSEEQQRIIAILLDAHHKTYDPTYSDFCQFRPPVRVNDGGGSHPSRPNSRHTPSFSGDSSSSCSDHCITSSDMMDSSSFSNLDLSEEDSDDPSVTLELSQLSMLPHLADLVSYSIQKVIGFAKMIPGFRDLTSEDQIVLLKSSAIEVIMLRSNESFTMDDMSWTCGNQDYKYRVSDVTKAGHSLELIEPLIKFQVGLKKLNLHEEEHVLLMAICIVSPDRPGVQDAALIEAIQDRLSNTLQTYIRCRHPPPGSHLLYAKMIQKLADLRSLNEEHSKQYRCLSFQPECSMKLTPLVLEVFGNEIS
Summary of the method: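 Multiplexed TRANS reporter in HepG2; 24 h treatment; reporter mRNA by RT-PCR plus capillary electrophoresis; upregulation scored relative to DMSO.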

[11] = BSK_3C_SRB: Viability Assessment in the BioMAP Diversity Plus: 3C Assay (AID 2283023); details: primary human endothelial cells (HUVEC);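 note: fitted both ways against DMSO so a hit may be signal rise or drop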
Summary of the method: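 Overt cytotoxicity is gauged in parallel confluent HUVEC cultures by SRB total-protein staining at the time of biomarker measurement, 24 h after dosing. Gain or loss of signal is fitted versus DMSO.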

[12] = read-out: Matrix Metallopeptidase 1 (MMP1), MMP1 (gene 4312); assay: BSK_BE3C_MMP1: BioMAP Diversity Plus: BE3C Assay for Matrix Metallopeptidase 1 (MMP1) Biomarker Activity (AID 2283024); details: primary human bronchial epithelial cells; actives raise or lower the signal
Summary of the method: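 MMP1 signal, measured by ELISA after a 24 h chemical exposure of human primary bronchial epithelial cells, is analysed with bidirectional fitting using DMSO as negative control.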

[13] = BSK_3C_Vis: BioMAP Diversity Plus: 3C Assay for Morphology Visualization (AID 2283025); details: primary human endothelial cells (HUVEC);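 note: fitted both ways so gain or loss versus DMSO counts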
Summary of the method: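 Morphology read by light microscopy serves as a background control for the multiplexed 3C assay in human umbilical vein endothelial cells, taken 24 h after dosing, with DMSO as the negative control and bidirectional curve fitting.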

[14] = read-out: Pselectin, SELP (gene 6403); assay: BSK_4H_Pselectin: BioMAP Diversity Plus: 4H Assay for Pselectin Biomarker Activity (AID 2283026); details: primary human endothelial cells (HUVEC); actives raise or lower the signal
Summary of the method: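 Endothelial primary cells (human umbilical vein) are dosed, incubated 24 h, and assayed for surface P-selectin by ELISA; responses in either direction are fitted relative to the DMSO negative control.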

[15] = BSK_4H_SRB: Viability Assessment in the BioMAP Diversity Plus: 4H Assay (AID 2283027); details: primary human endothelial cells (HUVEC);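 note: cells exposed to compound for 24 h before staining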;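 for AC50: curves fitted both ways versus DMSO so AC50 may be loss or gain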
Summary of the method: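 Cytotoxicity readout: sulforhodamine B (0.1%) staining of total protein after 10% TCA fixation, measured at 560 nm in human umbilical vein endothelium at 24 h. DMSO set the baseline; fitting was bidirectional.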

[16] = BSK_BE3C_SRB: Viability Assessment in the BioMAP Diversity Plus: BE3C Assay (AID 2283028); details: primary human bronchial epithelial cells;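 for AC50: fitted both ways so AC50 may mark signal gain or loss versus DMSO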
Summary of the method: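 SRB total-protein staining (0.1%, after TCA fixation) of chemically dosed human bronchial epithelial primary cells at 24 h; DMSO serves as the negative control for bidirectional curve fitting.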

[17] = read-out: Thrombomodulin, THBD (gene 7056); assay: BSK_3C_Thrombomodulin: BioMAP Diversity Plus: 3C Assay for Thrombomodulin Biomarker Activity (AID 2283029); details: primary human endothelial cells (HUVEC); actives raise or lower the signal
Summary of the method: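 Endothelial cells from umbilical vein are dosed with test chemical and incubated 24 h. Thrombomodulin is then quantified by ELISA, with DMSO serving as negative control and activity baseline.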

[18] = read-out: Urokinase-type plasminogen activator receptor (uPAR), PLAUR (gene 5329); assay: BSK_4H_uPAR: BioMAP Diversity Plus: 4H Assay for Urokinase-type plasminogen activator receptor (uPAR) Biomarker Activity (AID 2283030); details: primary human endothelial cells (HUVEC); actives raise or lower the signal
Summary of the method: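 Endpoint derived via bidirectional curve fitting against DMSO baseline; readout was ELISA detection of uPAR on umbilical vein endothelial cells at 24 h post-treatment, with SRB-stained parallel cultures assessing cytotoxicity.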

[19] = molecular target: human RAR-related Orphan Receptor gamma (RORg), RORC (gene 6097) (UniProt P51449); assay: ATG_RORg_TRANS: Attagene TRANS-FACTORIAL HepG2 Assay for human RAR-related Orphan Receptor gamma (RORg) (AID 2283011; active = hit-call score of the fitted dose curve at least 0.9, where 1 is the maximum)
Chain of human RAR-related Orphan Receptor gamma (RORg), RORC (gene 6097) (P51449 whole entry, looked up, the tested form may be a part): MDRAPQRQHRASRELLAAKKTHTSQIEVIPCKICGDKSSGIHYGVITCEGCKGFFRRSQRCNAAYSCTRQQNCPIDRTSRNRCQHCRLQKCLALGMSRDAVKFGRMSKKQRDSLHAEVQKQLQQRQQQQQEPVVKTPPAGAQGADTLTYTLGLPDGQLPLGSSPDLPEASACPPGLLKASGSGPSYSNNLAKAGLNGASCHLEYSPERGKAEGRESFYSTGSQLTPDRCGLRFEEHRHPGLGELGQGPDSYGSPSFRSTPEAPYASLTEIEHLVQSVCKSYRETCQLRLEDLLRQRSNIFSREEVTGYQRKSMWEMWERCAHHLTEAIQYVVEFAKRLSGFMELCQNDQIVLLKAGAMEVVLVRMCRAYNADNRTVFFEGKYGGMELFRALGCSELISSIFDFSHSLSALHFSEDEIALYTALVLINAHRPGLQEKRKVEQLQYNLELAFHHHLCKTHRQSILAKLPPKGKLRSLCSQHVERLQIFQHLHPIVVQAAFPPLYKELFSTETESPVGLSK
Summary of the method: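 Chimeric RORg-Gal4 transactivation in transfected HepG2; 24 h exposure; RT-PCR/capillary electrophoresis readout of reporter mRNA, DMSO baseline.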

[20] = molecular target: human Thyroid Receptor alpha (THRa1), THRA (gene 7067) (UniProt P10827); assay: ATG_THRa1_TRANS: Attagene TRANS-FACTORIAL HepG2 Assay for human Thyroid Receptor alpha (THRa1) (AID 2283014; active = hit-call score of the fitted dose curve at least 0.9, where 1 is the maximum)
Chain of human Thyroid Receptor alpha (THRa1), THRA (gene 7067) (P10827 whole entry, looked up, the tested form may be a part): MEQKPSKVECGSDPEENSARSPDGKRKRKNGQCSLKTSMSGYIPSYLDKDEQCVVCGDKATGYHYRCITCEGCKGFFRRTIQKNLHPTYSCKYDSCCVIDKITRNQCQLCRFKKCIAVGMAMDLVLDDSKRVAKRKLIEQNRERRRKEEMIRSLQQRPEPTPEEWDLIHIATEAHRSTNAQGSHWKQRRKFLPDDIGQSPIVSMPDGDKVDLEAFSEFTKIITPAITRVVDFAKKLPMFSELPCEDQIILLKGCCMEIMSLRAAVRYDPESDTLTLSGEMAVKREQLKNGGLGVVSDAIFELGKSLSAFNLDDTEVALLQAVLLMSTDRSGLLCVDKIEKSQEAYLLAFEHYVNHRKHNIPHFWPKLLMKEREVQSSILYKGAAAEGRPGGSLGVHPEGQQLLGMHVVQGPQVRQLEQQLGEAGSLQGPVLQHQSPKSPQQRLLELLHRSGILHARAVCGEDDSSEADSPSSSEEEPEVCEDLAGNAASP
Summary of the method: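 Measured here is mRNA from a GAL4-UAS reporter in transfected HepG2 cells carrying a Gal4-fused receptor, 24 h post-dose. DMSO served as negative control and baseline.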

Measured: AC50

Chain of E-selectin (Homo sapiens) (P16581 whole entry, looked up): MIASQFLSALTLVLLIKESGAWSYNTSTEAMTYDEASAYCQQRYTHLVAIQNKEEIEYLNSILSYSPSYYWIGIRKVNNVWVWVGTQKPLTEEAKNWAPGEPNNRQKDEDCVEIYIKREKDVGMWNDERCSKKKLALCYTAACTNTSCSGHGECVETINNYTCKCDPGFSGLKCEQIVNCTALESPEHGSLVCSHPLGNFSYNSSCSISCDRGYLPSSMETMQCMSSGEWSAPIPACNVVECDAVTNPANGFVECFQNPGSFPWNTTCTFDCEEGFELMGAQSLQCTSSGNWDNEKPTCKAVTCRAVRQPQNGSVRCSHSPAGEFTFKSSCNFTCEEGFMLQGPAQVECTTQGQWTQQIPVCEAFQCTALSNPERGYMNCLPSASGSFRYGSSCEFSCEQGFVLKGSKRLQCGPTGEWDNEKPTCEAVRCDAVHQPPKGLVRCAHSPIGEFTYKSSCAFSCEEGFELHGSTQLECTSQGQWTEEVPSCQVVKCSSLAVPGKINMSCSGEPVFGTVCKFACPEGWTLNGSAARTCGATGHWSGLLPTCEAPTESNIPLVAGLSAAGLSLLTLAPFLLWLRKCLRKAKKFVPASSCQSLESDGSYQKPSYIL

CCNc1nc(Cl)nc(NCC)n1
inactive: [1] | [2] | [3] | [4] | [5] | [6] | [7] | [8] | [9] | [10] | [11] | [12] | [13] | [14] | [15] | [16] | [17] | [18]

CC(C)(C)c1ccc(CSc2cnn(C(C)(C)C)c(=O)c2Cl)cc1
inactive: [19] | [1] | [2] | [4] | [9] | [10] | [12] | [18]
active: [3] 3.97 µM | [5] 10.4 µM | [6] 0.221 µM | [7] 3.97 µM | [8] 7.27 µM | [11] 10.9 µM | [13] 15.2 µM | [14] 11.1 µM | [15] 16.5 µM | [16] 7.9 µM

C#CCOS(=O)OC1CCCCC1Oc1ccc(C(C)(C)C)cc1 (stereo not drawn)
active: [3] 1.13 µM | [4] 30.3 µM | [5] 10.9 µM | [6] 10.1 µM | [7] 6.28 µM | [8] 7.04 µM | [9] 20 µM | [11] 12.3 µM | [13] 5.07 µM | [14] 3.97 µM | [15] 11.3 µM | [16] 22.7 µM | [18] 20 µM
inactive: [19] | [1] | [20] | [12]

CCON=C(CC)C1=C(O)CC(c2c(C)cc(C)cc2C)CC1=O (stereo not drawn)
inactive: [2] | [3] | [4] | [5] | [6] | [7] | [8] | [9] | [11] | [12] | [13] | [14] | [15] | [16] | [18]

CN(C)C(=S)SSC(=S)N(C)C
inactive: [19] | [1] | [2] | [10] | [11]
active: [3] 30.5 µM | [4] 9.3 µM | [5] 30.9 µM | [6] 24 µM | [7] 14.9 µM | [8] 31.7 µM | [9] 33.6 µM | [12] 14.2 µM | [13] 16.3 µM | [14] 14 µM | [15] 25.7 µM | [16] 8.39 µM | [18] 26.3 µM

CC(C)Oc1cc(-n2nc(C(C)(C)C)oc2=O)c(Cl)cc1Cl
inactive: [19] | [1] | [20] | [4] | [9] | [10] | [18]
active: [3] 29.2 µM | [5] 30.7 µM | [6] 25.8 µM | [7] 29.7 µM | [8] 29 µM | [11] 28.8 µM | [12] 7.66 µM | [13] 13.2 µM | [14] 29.3 µM | [15] 30.3 µM | [16] 20 µM | [17] 20 µM

CS/C(C)=N/OC(=O)N(C)SN(C)C(=O)O/N=C(\C)SC
inactive: [19] | [1] | [4] | [12]
active: [3] 30 µM | [5] 29.6 µM | [6] 29.3 µM | [7] 15.8 µM | [8] 29.7 µM | [9] 35.1 µM | [11] 26.5 µM | [13] 11.9 µM | [14] 19.9 µM | [15] 29.6 µM | [16] 28.6 µM | [18] 26.8 µM

COP(=S)(OC)Oc1nc(Cl)c(Cl)cc1Cl
active: [3] 35.2 µM | [11] 20 µM | [13] 39 µM | [14] 20 µM
inactive: [1] | [2] | [4] | [5] | [6] | [7] | [8] | [9] | [12] | [15] | [16] | [17] | [18]
